PD-1 reverse act: activators reversing PD-1 mediated T-cell inhibition | primary human CD4 T cells, PD-L1 beads, CellTiter-Glo 96 h | activation, % (concentration not given with the values) | 29,000 tested, under 10 active; call rule not given here;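 note: 0% = median vehicle wells and 100% = positive control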
NOMO-1 viab: STK33 inhibitor candidate reducing NOMO-1 cell viability; 7.5% of 37,000 active; AID 2330; inhibition, % (no concentration beside the values); NOMO-1 AML viability, CellTiter-Glo luminescence, 72 h; in the data active = inhibition above about 80%; inconclusive = no clear call, values can overlap the other calls
Shh pathway inh: Sonic Hedgehog pathway inhibition; AID 2313; inhibition, % (no concentration beside the values); Shh-LIGHT2 Gli-luciferase reporter, 30 h; 2.1% of 22,000 active;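 active = mean inhibition across valid replicates above about 65%, limit read from the data; inconclusive = mean under the limit, yet half or more replicates past it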;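 note: pathway switched on by Shh-conditioned medium diluted 1 in 25 in low serum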
The depositor's hits bear a star. Only some compounds are listed: those with a hit (about 7.7% of all), similar ones and a draw of the others.

What do the screens show for `C[C@H]1CN([C@@H](C)CO)C(=O)Cc2cc(NC(=O)Nc3ccc(F)cc3)ccc2O[C@@H]1CN(C)CC1CC1`?
PD-1 reverse act: 0.0; NOMO-1 viab: 8.1; Shh pathway inh: 17.1

How did C[C@H]1CN([C@@H](C)CO)C(=O)c2cc(NC(=O)Cc3cn(C)c4ccccc34)ccc2O[C@H]1CN(C)Cc1ccc2c(c1)OCO2 do in these assays?
PD-1 reverse act: -0.1; NOMO-1 viab: 72.9

How did CC(C)NC(=O)Nc1ccc2c(c1)CC(=O)N([C@@H](C)CO)C[C@H](C)[C@@H](CN(C)Cc1ccc(Cl)c(Cl)c1)O2 do in these assays?
PD-1 reverse act: 0.0; NOMO-1 viab: -2.3; Shh pathway inh: 31.3

What do the screens show for `COc1ccc(NC(=O)Nc2ccc3c(c2)CC(=O)N([C@H](C)CO)C[C@H](C)[C@H](CN(C)S(=O)(=O)c2ccc(C)cc2)O3)cc1`?
NOMO-1 viab: 121.6*; Shh pathway inh: -5.7

What do the screens show for `CC(=O)c1ccc(NC(=O)CSc2nnc(N)s2)cc1`?
PD-1 reverse act: -4.9; NOMO-1 viab: 15.3

Results for C[C@@H]1CN([C@H](C)CO)C(=O)c2cccc(NC(=O)c3ccc(-c4nccs4)cc3)c2O[C@H]1CN(C)CC1CCCCC1 ?
NOMO-1 viab: 86.6*; Shh pathway inh: -14.1

What do the screens show for `CC(C)(C)OC(=O)N1CCN(Cc2ccccc2)CC1`?
PD-1 reverse act: -0.2; NOMO-1 viab: -7.3; Shh pathway inh: 3.7

Results for C[C@@H]1CN([C@H](C)CO)C(=O)Cc2cc(NC(=O)Nc3ccccc3)ccc2O[C@@H]1CN(C)Cc1ccc(Cl)c(Cl)c1 ?
PD-1 reverse act: -1.7; NOMO-1 viab: 99.0*; Shh pathway inh: 11.4

How did C[C@H](CO)N1C[C@H](C)[C@H](CN(C)Cc2ccc(C(=O)Nc3ccccc3N)cc2)Oc2c(NC(=O)Nc3ccc4c(c3)OCO4)cccc2C1=O do in these assays?
PD-1 reverse act: -1.8; NOMO-1 viab: inconclusive

Results for C[C@@H]1O[C@@H](O[C@@H]2[C@@H](O)[C@H](O[C@@H]3[C@@H](O)[C@@H](O)[C@H](O[C@H]4[C@H](OC(=O)[C@]56CCC(C)(C)C[C@H]5C5=CCC7[C@@]8(C)C[C@H](O)[C@H](O[C@@H]9O[C@H](C(=O)O)[C@@H](O)[C@H](O)[C@H]9O)[C@@](C)(CO)C8[C@H](O)C[C@@]7(C)[C@]5(C)C[C@H]6O)OC[C@H](O)[C@@H]4O)O[C@H]3C)OC[C@H]2O)[C@H](O)[C@H](O)[C@H]1O (some centres not stated) ?
PD-1 reverse act: 2.5; NOMO-1 viab: 19.2; Shh pathway inh: -3.1

What do the screens show for `COc1ccc(NC(=O)Nc2ccc3c(c2)CC(=O)N([C@@H](C)CO)C[C@H](C)[C@H](CN(C)Cc2ccc(Cl)c(Cl)c2)O3)cc1`?
PD-1 reverse act: 1.6; NOMO-1 viab: 113.5*; Shh pathway inh: inconclusive

How did COc1ccc(S(=O)(=O)Nc2ccc3c(c2)CC(=O)N([C@@H](C)CO)C[C@H](C)[C@@H](CN(C)Cc2ccc(Oc4ccccc4)cc2)O3)cc1 do in these assays?
PD-1 reverse act: -1.0; NOMO-1 viab: 64.4; Shh pathway inh: 17.6

Results for C[C@H](CO)N1C[C@H](C)[C@H](CN(C)Cc2ccc3c(c2)OCO3)Oc2c(NC(=O)Nc3ccc(F)cc3)cccc2C1=O ?
PD-1 reverse act: -0.6; NOMO-1 viab: 54.6; Shh pathway inh: -23.9

Results for C[C@H](CO)N1C[C@H](C)[C@@H](CN(C)Cc2ccc(C(=O)O)cc2)Oc2c(NC(=O)Nc3ccccc3)cccc2C1=O ?
NOMO-1 viab: -27.6; Shh pathway inh: -20.3

How did COc1ccc(S(=O)(=O)N(C)CC(=O)Nc2cccc(C(F)(F)F)c2)cc1Cl do in these assays?
NOMO-1 viab: -6.0

How did COc1ccc(-n2c(SCC(N)=O)nnc2-c2cccnc2)cc1 do in these assays?
PD-1 reverse act: -0.2; NOMO-1 viab: 14.2

What do the screens show for `CCOc1cccc2c(C)nc(Nc3nc4c(c(=O)[nH]3)CCCC4)nc12`?
NOMO-1 viab: 121.4*

Results for CS(=O)(=O)N(CC(=O)Nc1ccc(F)c(F)c1)c1ccc(Br)cc1 ?
PD-1 reverse act: -4.5; NOMO-1 viab: 17.9

What do the screens show for `COc1cc2ccc(=O)oc2c(CC=C(C)C)c1OC`?
PD-1 reverse act: -2.9; NOMO-1 viab: 29.7; Shh pathway inh: -4.8

Results for COc1ccc(CN(C)C[C@@H]2Oc3c(NC(=O)Nc4ccc(C(F)(F)F)cc4)cccc3C(=O)N([C@@H](C)CO)C[C@H]2C)cc1 ?
PD-1 reverse act: -8.0; NOMO-1 viab: 115.5*; Shh pathway inh: 15.1

How did O=C(CSc1nnc(-c2ccccc2F)n1-c1ccccc1)Nc1ccc2cn[nH]c2c1 do in these assays?
PD-1 reverse act: 0.6; NOMO-1 viab: 3.1

What do the screens show for `CC12CC3CC(C1)CC(NC(=O)c1ccc(Cl)cc1Cl)(C3)C2`?
PD-1 reverse act: -1.2; NOMO-1 viab: 114.6*; Shh pathway inh: -60.2

What do the screens show for `COc1cc(C(Nc2ccccn2)c2cc(Cl)c3cccnc3c2O)cc(Br)c1O` (configuration not stated)?
NOMO-1 viab: 47.9

What do the screens show for `Cc1ccc(S(=O)(=O)Nc2ccc3c(c2)C(=O)N([C@H](C)CO)C[C@H](C)[C@H](CN(C)Cc2ccc(C(=O)Nc4ccccc4N)cc2)O3)cc1`?
PD-1 reverse act: -0.3; NOMO-1 viab: inconclusive

How did COc1ccc(OCc2nnc3n2N=C(c2ccc(OC)c(OC)c2)C(c2ccccc2)S3)cc1 (configuration not stated) do in these assays?
PD-1 reverse act: -3.9; NOMO-1 viab: 21.0

How did C[C@@H]1CN([C@H](C)CO)C(=O)c2cccc(NC(=O)CCCCCC(=O)Nc3ccccc3N)c2O[C@H]1CN(C)Cc1ccc2c(c1)OCO2 do in these assays?
PD-1 reverse act: -0.2; NOMO-1 viab: 122.5*

How did Cc1ccc2c(C)c(C(=O)Nc3sc4c(c3C(=O)NCc3cccnc3)CCCC4)oc2c1 do in these assays?
NOMO-1 viab: 0.0

What do the screens show for `CCOC(=O)c1sc(NC(=O)CSc2nc3c(c(C(F)(F)F)n2)CCCC3)c(C#N)c1C`?
PD-1 reverse act: -3.7; NOMO-1 viab: 33.1

Results for CC(NS(=O)(=O)c1ccc(C(C)(C)C)cc1)c1ccccc1 (configuration not stated) ?
PD-1 reverse act: 0.1; NOMO-1 viab: -26.7; Shh pathway inh: 3.7

How did Cc1ccc(C(O)(COC(=O)C(C)C)COC(=O)C(C)C)c(O)c1 do in these assays?
PD-1 reverse act: -12.2; NOMO-1 viab: 117.5*; Shh pathway inh: -21.6

Results for C[C@@H]1CN([C@H](C)CO)C(=O)Cc2cc(NC(=O)CCCCCC(=O)Nc3ccccc3N)ccc2O[C@@H]1CN(C)C(=O)Nc1ccc(C(F)(F)F)cc1 ?
PD-1 reverse act: -0.2; NOMO-1 viab: 4.1

Results for CCc1ccc(O)c(NC(=S)NC(=O)COc2ccc(C)cc2C)c1 ?
NOMO-1 viab: 119.6*

How did C[C@@H]1CN([C@@H](C)CO)C(=O)c2cc(NC(=O)Nc3ccc(F)cc3)ccc2O[C@H]1CN(C)Cc1ccc(Cl)c(Cl)c1 do in these assays?
PD-1 reverse act: 0.1; NOMO-1 viab: 124.6*

What do the screens show for `Cc1nc(SCC(=O)Nc2cccc(Cl)c2Cl)nc2c1CCCC2`?
NOMO-1 viab: -6.2

How did Cc1ccc(NC(=O)c2ccc(CSc3ncnc4nc[nH]c34)cc2)cc1 do in these assays?
PD-1 reverse act: 0.0; NOMO-1 viab: -1.5; Shh pathway inh: 13.6

How did O=C(NCCO)c1cc[n+](CC(=O)c2cccs2)cc1 do in these assays?
PD-1 reverse act: 0.5; NOMO-1 viab: -7.3

How did CC1CCN(S(=O)(=O)c2cccc(C(=O)NC(C)(C)CO)c2)CC1 do in these assays?
PD-1 reverse act: -0.5; NOMO-1 viab: 6.0

Results for COc1cc(NC(=O)COc2ccccc2Cl)ccc1NC(=O)c1cc2ccccc2o1 ?
PD-1 reverse act: -2.8; NOMO-1 viab: 103.7*

How did C[C@@H]1CN([C@H](C)CO)C(=O)c2cccc(NC(=O)Nc3ccc(C(F)(F)F)cc3)c2O[C@@H]1CN(C)Cc1ccc2c(c1)OCO2 do in these assays?
PD-1 reverse act: -3.7; NOMO-1 viab: 103.5*; Shh pathway inh: -25.4

Assay outcomes deposited in PubChem by Broad Institute.
